40 sequences from the OligoGym collection can be followed below.
Also: reference of the scale not given here.

The target in the first experiment is NMRAL1. Nature of the experiment: pooled miR-30 sensor sort-seq; sequence = guide strand. Conditions: shRNA.
Consider TAATTGGTCACGATGAAGGTGG, for which the sensor-assay potency score (higher = more potent) is -0.074.

TTGATGTTCTCCAGGCCGCTGT: the sensor-assay potency score (higher = more potent) is -0.625.

For the sequence TCGGGTCACCACTCGAACCTTG, the sensor-assay potency score (higher = more potent) is -0.891.

For TCCTTTGCTGCCTTCTTCCTAG, the sensor-assay potency score (higher = more potent) is -1.25.

The sequence TTTGCTGCCTTCTTCCTAGGGT displayed a sensor-assay potency score (higher = more potent) of 0.121.

As to TTCTGCACCTTGCAGCCTCAGC, the sensor-assay potency score (higher = more potent) is -0.852.

On to TTGGCATCGTGCACGACCTTGC, for which the sensor-assay potency score (higher = more potent) was 0.214.

Turning to TTGGTCACGATGAAGGTGGCGT, the sensor-assay potency score (higher = more potent) was -0.0574.

Regarding TTCGTAGTCCTCAGGAGTCATC, the sensor-assay potency score (higher = more potent) is -1.71.

Regarding TACTCCTCGGCCGTGTGCCTGC, the sensor-assay potency score (higher = more potent) is -0.836.

The target in another experiment is NMUR2. The description is as above. Conditions: shRNA.
TTGTTGACTGATTTTCTGCAGG: the sensor-assay potency score (higher = more potent) was -0.441.

For the sequence TTCTTGACATCTGTTCACTAGA, the sensor-assay potency score (higher = more potent) is -0.341.

As to TTGTTCTTGACATCTGTTCACT, the sensor-assay potency score (higher = more potent) was -0.626.

Regarding TTTGTCTTTCTTTAGTCTGAGT, the sensor-assay potency score (higher = more potent) was -1.1.

Turning to TAGTTTGTTCTTGACATCTGTT, the sensor-assay potency score (higher = more potent) was -0.227.

Turning to TGGATCTTCTAGTTTCTGCTGG, the sensor-assay potency score (higher = more potent) stood at 0.385.

As to TTTCTTTAGTCTGAGTGCCATG, the sensor-assay potency score (higher = more potent) was -1.41.

TACATGAGTTGTAAGAGCCATT: the sensor-assay potency score (higher = more potent) was -0.996.

For the sequence TTGACTGATTTTCTGCAGGGTC, the sensor-assay potency score (higher = more potent) was -0.256.

Turning to TTGAACACAGCAGCCAGGGATT, the sensor-assay potency score (higher = more potent) is -1.59.

As for TTTGAATATTTGCATTCCCTTC, the sensor-assay potency score (higher = more potent) was -0.976.

Turning to TTGGGGACCTATATCTTCGGTC, the sensor-assay potency score (higher = more potent) is -0.773.

Another experiment deals with NODAL. Described as above. The conditions noted are these: shRNA.
For the sequence TTTATGGTGATCTAGGAGCACT, the sensor-assay potency score (higher = more potent) was -0.921.

Regarding TAACGTTTCAGCAGACTCTGGA, the sensor-assay potency score (higher = more potent) came out at 1.03.

As for ATGTATGCATGGTTGGTCGGAT, the sensor-assay potency score (higher = more potent) is -0.818.

Sequence TAAAGAACTCATGCACTTGTGC registered a sensor-assay potency score (higher = more potent) of 0.25.

For the sequence TGATCTAGGAGCACTCTGCCAT, the sensor-assay potency score (higher = more potent) was -0.476.

On to TGGTGATCTAGGAGCACTCTGC, for which the sensor-assay potency score (higher = more potent) was -1.24.

For the sequence TTGGAGAATACATGAAAGCTAT, the sensor-assay potency score (higher = more potent) was -0.351.

Consider TTATCCACATACAGCATGCTCA, for which the sensor-assay potency score (higher = more potent) was -0.807.

Turning to TTCAGTAAAGAGAACATCCAGC, the sensor-assay potency score (higher = more potent) came out at 0.203.

TCTGCCATTATCCACATACAGC: the sensor-assay potency score (higher = more potent) was -1.71.

On to TGTCTTTATGGTGATCTAGGAG, for which the sensor-assay potency score (higher = more potent) was -0.744.

TTTCAGCAGACTCTGGATGTAT: the sensor-assay potency score (higher = more potent) is -0.374.

The target in a further experiment is NOL7. The experiment is described as above. The conditions noted are these: shRNA.
As for TTTTGTACTTTAACTTTCTTGG, the sensor-assay potency score (higher = more potent) was -0.17.

Turning to TTATTTACAGTAGTCCTGTTGG, the sensor-assay potency score (higher = more potent) was -0.0686.

In the case of TTGTACTTTAACTTTCTTGGAG, the sensor-assay potency score (higher = more potent) was -0.0182.

As for TTTCTGACCATCCACCGTCTTT, the sensor-assay potency score (higher = more potent) was -1.02.

Regarding TTCGATGAACAGCTCCTCGCGT, the sensor-assay potency score (higher = more potent) was -0.6.

For TAACTTCTTTCACCTTTCCTGG, the sensor-assay potency score (higher = more potent) was -0.398.
